Data reported in ChEMBL document CHEMBL1961873, “Compounds: GSK PKIS; Assays: Nanosyn kinase panel” (2012).

Assays:
[1] = molecular target: 5'-AMP-activated protein kinase catalytic subunit alpha-2 (Homo sapiens) (UniProt P54646); conditions: at 1 µM
[2] = molecular target: T1, NUAK family SNF1-like kinase 1 (Homo sapiens) (UniProt O60285); conditions: at 0.1 µM
T1 sequence (whole entry): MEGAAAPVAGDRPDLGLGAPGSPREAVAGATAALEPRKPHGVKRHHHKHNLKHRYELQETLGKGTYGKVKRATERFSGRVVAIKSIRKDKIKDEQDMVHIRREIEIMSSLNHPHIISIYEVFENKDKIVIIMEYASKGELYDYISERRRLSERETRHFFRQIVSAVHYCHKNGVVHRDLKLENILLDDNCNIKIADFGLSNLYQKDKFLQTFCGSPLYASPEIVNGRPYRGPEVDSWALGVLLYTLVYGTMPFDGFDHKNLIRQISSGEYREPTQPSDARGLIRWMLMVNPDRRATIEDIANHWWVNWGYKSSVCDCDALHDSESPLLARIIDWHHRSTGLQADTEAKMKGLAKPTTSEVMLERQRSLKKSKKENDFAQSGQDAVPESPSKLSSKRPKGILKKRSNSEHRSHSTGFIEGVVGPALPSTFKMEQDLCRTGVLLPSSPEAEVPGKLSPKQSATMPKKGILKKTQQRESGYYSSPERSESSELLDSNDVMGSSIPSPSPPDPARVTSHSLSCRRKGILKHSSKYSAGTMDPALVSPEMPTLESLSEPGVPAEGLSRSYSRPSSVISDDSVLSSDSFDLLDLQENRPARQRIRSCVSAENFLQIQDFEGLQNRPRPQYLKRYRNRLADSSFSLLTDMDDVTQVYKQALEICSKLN

[3] = molecular target: T1, NUAK family SNF1-like kinase 1 (Homo sapiens); conditions: at 1 µM
[4] = molecular target: T2, Serine/threonine-protein kinase BRSK1 (Homo sapiens) (UniProt Q8TDC3); conditions: at 0.1 µM
T2 sequence (whole entry): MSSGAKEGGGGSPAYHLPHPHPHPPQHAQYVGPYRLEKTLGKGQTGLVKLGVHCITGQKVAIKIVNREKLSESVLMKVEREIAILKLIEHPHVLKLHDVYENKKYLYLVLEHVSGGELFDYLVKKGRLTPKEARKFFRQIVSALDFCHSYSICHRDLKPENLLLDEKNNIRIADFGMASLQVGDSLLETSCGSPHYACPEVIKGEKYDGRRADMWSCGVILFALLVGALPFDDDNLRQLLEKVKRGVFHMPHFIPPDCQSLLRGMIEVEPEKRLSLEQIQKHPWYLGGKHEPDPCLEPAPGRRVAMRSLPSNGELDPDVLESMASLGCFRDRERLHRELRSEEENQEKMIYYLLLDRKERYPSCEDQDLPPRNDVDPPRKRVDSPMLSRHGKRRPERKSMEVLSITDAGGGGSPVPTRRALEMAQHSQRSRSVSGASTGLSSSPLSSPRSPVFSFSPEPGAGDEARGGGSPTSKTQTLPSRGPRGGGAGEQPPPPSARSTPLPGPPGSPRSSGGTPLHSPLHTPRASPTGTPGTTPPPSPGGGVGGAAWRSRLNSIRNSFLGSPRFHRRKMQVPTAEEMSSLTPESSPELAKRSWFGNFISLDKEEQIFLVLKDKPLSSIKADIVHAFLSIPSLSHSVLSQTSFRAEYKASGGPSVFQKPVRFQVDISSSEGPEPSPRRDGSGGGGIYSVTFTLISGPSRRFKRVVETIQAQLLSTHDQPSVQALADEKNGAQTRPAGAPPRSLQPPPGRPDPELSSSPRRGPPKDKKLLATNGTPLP

[5] = molecular target: T2, Serine/threonine-protein kinase BRSK1 (Homo sapiens); conditions: at 1 µM
[6] = molecular target: T3, Serine/threonine-protein kinase BRSK2 (Homo sapiens) (UniProt Q8IWQ3); conditions: at 0.1 µM
T3 sequence (whole entry): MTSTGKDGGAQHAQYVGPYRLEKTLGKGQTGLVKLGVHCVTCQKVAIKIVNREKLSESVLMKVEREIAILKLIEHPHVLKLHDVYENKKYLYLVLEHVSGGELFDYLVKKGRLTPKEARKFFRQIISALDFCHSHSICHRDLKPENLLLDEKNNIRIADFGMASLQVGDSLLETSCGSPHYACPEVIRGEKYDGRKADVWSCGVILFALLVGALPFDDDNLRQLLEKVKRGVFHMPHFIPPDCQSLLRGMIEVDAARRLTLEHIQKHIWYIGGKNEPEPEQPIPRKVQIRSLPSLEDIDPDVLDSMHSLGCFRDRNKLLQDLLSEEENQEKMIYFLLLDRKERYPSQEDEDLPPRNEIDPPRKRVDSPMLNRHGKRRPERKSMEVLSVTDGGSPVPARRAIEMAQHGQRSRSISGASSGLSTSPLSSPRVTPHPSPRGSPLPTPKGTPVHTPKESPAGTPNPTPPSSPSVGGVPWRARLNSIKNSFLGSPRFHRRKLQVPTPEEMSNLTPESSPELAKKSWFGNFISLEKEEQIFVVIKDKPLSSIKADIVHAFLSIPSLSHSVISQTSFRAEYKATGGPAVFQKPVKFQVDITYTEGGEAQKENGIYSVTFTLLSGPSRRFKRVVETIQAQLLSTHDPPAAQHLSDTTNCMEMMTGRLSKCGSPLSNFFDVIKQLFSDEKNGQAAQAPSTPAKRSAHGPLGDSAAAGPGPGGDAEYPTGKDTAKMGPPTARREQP

[7] = molecular target: T3, Serine/threonine-protein kinase BRSK2 (Homo sapiens); conditions: at 1 µM
[8] = molecular target: Calcium/calmodulin-dependent protein kinase type 1D (Homo sapiens) (UniProt Q8IU85); conditions: at 0.1 µM
[9] = molecular target: Calcium/calmodulin-dependent protein kinase type 1D (Homo sapiens) (UniProt Q8IU85); conditions: at 1 µM
[10] = molecular target: Calcium/calmodulin-dependent protein kinase type II subunit alpha (Homo sapiens) (UniProt Q9UQM7); conditions: at 0.1 µM
[11] = molecular target: Calcium/calmodulin-dependent protein kinase type II subunit alpha (Homo sapiens) (UniProt Q9UQM7); conditions: at 1 µM
[12] = molecular target: Calcium/calmodulin-dependent protein kinase type II subunit delta (Homo sapiens) (UniProt Q13557); conditions: at 0.1 µM
[13] = molecular target: Calcium/calmodulin-dependent protein kinase type II subunit delta (Homo sapiens) (UniProt Q13557); conditions: at 1 µM
[14] = molecular target: T4, Calcium/calmodulin-dependent protein kinase type IV (Homo sapiens) (UniProt Q16566); conditions: at 0.1 µM
T4 sequence (whole entry): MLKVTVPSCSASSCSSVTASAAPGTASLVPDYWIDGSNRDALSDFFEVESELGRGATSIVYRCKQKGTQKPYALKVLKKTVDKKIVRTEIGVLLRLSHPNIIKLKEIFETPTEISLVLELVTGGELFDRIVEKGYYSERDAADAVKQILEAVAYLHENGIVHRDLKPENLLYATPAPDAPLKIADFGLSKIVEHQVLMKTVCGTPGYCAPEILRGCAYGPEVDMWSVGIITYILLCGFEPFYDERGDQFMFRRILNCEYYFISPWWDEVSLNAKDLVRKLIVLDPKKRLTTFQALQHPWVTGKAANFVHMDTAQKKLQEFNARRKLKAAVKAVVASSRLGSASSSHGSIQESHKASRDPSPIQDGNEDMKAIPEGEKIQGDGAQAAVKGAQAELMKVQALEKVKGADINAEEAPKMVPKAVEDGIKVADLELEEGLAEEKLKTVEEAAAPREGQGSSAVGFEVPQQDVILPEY

[15] = molecular target: T4, Calcium/calmodulin-dependent protein kinase type IV (Homo sapiens); conditions: at 1 µM
[16] = molecular target: T5, Serine/threonine-protein kinase Chk1 (Homo sapiens) (UniProt O14757); conditions: at 0.1 µM
T5 sequence (whole entry): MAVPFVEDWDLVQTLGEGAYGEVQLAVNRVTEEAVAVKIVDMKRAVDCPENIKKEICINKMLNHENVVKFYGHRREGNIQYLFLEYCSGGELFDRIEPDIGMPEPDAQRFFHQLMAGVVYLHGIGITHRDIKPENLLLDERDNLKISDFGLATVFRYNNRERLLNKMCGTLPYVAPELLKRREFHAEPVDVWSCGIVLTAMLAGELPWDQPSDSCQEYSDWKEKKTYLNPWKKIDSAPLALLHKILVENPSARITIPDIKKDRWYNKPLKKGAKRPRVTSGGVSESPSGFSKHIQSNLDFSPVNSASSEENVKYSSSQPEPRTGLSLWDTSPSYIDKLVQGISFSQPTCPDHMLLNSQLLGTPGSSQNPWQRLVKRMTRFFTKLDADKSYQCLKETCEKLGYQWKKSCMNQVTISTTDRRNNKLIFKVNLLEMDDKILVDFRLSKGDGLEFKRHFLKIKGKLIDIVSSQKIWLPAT

[17] = molecular target: T5, Serine/threonine-protein kinase Chk1 (Homo sapiens); conditions: at 1 µM
[18] = molecular target: Serine/threonine-protein kinase Chk2 (Homo sapiens) (UniProt O96017); conditions: at 0.1 µM
[19] = molecular target: Serine/threonine-protein kinase Chk2 (Homo sapiens) (UniProt O96017); conditions: at 1 µM
[20] = molecular target: Death-associated protein kinase 1 (Homo sapiens) (UniProt P53355); conditions: at 0.1 µM;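 note: reported figure is the mean inhibition of DAPK1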
Sequence of Death-associated protein kinase 1 (Homo sapiens) (P53355 whole entry, looked up): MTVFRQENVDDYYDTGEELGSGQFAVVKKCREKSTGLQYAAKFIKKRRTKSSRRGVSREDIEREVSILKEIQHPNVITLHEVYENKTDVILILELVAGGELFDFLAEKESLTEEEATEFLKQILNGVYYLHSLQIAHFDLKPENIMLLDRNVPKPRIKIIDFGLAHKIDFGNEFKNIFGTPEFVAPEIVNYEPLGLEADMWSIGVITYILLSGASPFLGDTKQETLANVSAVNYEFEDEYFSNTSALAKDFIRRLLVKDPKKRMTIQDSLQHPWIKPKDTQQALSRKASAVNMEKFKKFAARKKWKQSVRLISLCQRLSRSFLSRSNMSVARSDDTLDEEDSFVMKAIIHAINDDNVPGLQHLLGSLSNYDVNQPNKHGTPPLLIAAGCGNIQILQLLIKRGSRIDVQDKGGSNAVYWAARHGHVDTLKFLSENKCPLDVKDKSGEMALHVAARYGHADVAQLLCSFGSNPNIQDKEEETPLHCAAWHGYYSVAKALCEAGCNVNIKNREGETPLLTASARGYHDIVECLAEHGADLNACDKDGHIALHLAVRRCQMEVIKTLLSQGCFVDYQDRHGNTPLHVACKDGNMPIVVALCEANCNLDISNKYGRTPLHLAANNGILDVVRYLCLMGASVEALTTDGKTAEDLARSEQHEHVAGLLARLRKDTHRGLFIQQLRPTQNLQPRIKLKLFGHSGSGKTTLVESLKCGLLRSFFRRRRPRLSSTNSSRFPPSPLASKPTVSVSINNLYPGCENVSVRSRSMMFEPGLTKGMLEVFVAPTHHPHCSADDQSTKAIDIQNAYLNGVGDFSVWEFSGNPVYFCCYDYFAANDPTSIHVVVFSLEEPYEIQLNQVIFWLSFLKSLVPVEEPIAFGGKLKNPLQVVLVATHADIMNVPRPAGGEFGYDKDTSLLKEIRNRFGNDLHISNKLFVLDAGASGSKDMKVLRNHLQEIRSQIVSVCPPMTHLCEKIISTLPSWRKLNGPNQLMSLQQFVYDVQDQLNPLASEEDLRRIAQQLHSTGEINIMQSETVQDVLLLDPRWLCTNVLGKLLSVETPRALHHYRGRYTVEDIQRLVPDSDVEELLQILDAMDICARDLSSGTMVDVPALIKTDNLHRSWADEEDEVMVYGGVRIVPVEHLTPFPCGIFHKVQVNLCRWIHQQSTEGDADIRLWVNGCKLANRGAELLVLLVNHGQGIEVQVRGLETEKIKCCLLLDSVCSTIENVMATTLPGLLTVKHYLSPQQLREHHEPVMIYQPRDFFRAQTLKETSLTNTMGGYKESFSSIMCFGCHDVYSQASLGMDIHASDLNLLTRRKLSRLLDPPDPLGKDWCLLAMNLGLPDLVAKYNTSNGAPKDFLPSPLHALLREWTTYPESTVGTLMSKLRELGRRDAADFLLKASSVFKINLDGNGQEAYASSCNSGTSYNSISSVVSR

Sequence of Calcium/calmodulin-dependent protein kinase type II subunit alpha (Homo sapiens) (Q9UQM7 whole entry): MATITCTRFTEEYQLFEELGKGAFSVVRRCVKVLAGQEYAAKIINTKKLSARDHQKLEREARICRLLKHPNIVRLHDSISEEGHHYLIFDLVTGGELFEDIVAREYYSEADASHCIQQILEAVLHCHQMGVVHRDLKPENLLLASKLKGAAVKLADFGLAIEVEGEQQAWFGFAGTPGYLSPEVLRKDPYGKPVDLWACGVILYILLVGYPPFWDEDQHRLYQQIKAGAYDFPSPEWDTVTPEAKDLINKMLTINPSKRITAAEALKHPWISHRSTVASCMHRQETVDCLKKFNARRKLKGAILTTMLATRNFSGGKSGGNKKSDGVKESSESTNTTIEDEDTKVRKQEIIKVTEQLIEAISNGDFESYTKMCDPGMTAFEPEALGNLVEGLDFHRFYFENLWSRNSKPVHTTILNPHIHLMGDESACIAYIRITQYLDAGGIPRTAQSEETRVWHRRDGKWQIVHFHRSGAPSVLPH
Sequence of Serine/threonine-protein kinase Chk2 (Homo sapiens) (O96017 whole entry): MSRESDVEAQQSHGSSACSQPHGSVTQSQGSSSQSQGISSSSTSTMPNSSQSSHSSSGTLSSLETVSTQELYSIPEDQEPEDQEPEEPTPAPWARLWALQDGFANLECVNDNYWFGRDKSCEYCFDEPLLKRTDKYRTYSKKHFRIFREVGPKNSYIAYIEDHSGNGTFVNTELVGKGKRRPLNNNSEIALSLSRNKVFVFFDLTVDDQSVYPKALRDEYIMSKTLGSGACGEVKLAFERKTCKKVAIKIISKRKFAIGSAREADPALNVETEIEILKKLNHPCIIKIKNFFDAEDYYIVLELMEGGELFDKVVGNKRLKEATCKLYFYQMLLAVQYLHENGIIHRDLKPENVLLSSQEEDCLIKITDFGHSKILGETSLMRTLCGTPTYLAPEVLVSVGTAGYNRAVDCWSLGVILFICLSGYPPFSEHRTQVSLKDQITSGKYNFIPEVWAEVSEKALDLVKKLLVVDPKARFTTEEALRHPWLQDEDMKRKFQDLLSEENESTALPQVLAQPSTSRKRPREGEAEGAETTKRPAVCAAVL
Sequence of Calcium/calmodulin-dependent protein kinase type 1D (Homo sapiens) (Q8IU85 whole entry, looked up): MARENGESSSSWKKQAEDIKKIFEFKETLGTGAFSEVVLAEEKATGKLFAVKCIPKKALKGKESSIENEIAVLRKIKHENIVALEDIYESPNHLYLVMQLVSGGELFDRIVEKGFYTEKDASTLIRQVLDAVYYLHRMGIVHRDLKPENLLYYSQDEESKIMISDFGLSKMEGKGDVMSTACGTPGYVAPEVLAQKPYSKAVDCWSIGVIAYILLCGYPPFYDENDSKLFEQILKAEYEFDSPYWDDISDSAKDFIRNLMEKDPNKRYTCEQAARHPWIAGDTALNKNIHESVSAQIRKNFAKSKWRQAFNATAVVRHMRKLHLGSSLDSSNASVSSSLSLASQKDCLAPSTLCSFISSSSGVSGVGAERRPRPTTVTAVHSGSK
Sequence of Calcium/calmodulin-dependent protein kinase type II subunit delta (Homo sapiens) (Q13557 whole entry): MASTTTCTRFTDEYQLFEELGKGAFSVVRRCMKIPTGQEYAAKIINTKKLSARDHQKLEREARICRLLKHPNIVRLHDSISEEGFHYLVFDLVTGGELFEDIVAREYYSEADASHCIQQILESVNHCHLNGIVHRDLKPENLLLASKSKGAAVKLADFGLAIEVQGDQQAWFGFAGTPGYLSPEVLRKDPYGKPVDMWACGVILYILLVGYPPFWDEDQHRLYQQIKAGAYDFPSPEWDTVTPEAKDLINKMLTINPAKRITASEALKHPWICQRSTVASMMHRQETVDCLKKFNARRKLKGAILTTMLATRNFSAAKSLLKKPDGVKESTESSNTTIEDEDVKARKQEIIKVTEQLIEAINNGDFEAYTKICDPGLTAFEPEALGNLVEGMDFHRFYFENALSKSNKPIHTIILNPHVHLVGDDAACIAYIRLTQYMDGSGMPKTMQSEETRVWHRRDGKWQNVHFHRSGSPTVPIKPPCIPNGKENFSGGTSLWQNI
Sequence of 5'-AMP-activated protein kinase catalytic subunit alpha-2 (Homo sapiens) (P54646 whole entry, looked up): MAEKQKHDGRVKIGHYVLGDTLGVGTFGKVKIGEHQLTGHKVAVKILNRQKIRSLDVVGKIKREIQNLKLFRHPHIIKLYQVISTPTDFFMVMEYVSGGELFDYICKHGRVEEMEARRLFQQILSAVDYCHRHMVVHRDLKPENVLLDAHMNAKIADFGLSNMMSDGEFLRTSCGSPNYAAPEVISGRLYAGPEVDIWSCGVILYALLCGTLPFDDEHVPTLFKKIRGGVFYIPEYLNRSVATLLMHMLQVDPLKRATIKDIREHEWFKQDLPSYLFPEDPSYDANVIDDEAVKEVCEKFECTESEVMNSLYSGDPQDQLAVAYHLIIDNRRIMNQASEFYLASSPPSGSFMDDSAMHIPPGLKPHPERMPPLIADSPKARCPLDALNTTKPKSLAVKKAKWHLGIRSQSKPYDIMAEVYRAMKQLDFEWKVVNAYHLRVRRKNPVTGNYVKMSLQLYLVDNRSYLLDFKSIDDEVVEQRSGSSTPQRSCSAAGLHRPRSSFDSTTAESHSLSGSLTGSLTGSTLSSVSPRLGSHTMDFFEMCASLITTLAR

Row | Compound | inhibition [1] | inhibition [2] | inhibition [3] | inhibition [4] | inhibition [5] | inhibition [6] | inhibition [7] | inhibition [8] | inhibition [9] | inhibition [10] | inhibition [11] | inhibition [12] | inhibition [13] | inhibition [14] | inhibition [15] | inhibition [16] | inhibition [17] | inhibition [18] | inhibition [19] | inhibition [20]
1 | Cc1cc(O)cc(C)c1/C=C/c1cncc(C(=O)N(C)C)c1 | 4.38% | 1.62% | 8.58% | 2.98% | 8.54% | 3.48% | 6.07% | -0.81% | 2.29% | 3.26% | 3.57% | 3.56% | 4.04% | 2.13% | 0.97% | 5.84% | 2.96% | -0.15% | 0.11% | 3.93%
2 | Nc1ccc(C#Cc2cncnc2Nc2ccc(OCc3cccc(F)c3)c(Cl)c2)cc1 | 2.03% | 1.31% | -1.87% | 1.62% | 0.9% | 1.82% | 1.94% | 0.26% | 0.65% | 1.19% | -1.06% | 0.73% | 0.72% | 1.79% | -0.16% | 0.65% | 0.62% | 1.8% | 0.63% | 4.63%
3 | COc1ccc2ncnc(Nc3ccc(OCc4ccccc4)cc3)c2c1 | 2.09% | 0.25% | -1.38% | -0.52% | 0.79% | 2.22% | 1.79% | 0.63% | 1.33% | 0.65% | 2.13% | 0.77% | 1.93% | 0.01% | 0.04% | 0.93% | 3.17% | 1.65% | 14.2% | 3.34%
4 | NS(=O)(=O)c1cccc(Nc2cc(-c3ccc(F)cc3)n[nH]2)c1 | 10.9% | -3.46% | 12.6% | 1.36% | 5.97% | 3.15% | 11.2% | -0.34% | -0.05% | 2.68% | 3.11% | 2.57% | 7.84% | -1.7% | -3.94% | -1.71% | 17.6% | 8.44% | 11.9% | 10.4%
5 | COc1ccc(-c2nn3ncccc3c2-c2ccnc(Nc3cccc(C(F)(F)F)c3)n2)cc1 | 3.96% | 0.91% | -0.63% | -0.24% | 1.65% | 2.63% | 2.85% | 0.46% | 0.37% | 2.25% | -0.66% | 1.66% | 0.95% | 1.07% | -0.19% | 1.85% | -3.09% | 2.01% | 1.61% | 4.24%
6 | CN(C)C(=O)O[C@H]1CN[C@H](C#Cc2cc3ncnc(Nc4ccc(OCc5cccc(F)c5)c(Cl)c4)c3s2)C1 | 3.32% | 1.87% | 1.59% | 2.39% | 3.13% | 2.38% | 2.85% | 0.05% | 0.1% | 2.54% | 1.77% | 2.42% | 2.41% | 1.15% | 0.23% | 0.86% | 2.73% | 1.56% | 3.31% | 1.79%
7 | CC(C)c1ccc(Nc2nccc(-c3cnn4ncccc34)n2)cc1 | 4.11% | 12.6% | 48.9% | -0.04% | 3.13% | 1.33% | 4.11% | -0.71% | 2.35% | 1.42% | 4.19% | 2.72% | 8.29% | 1.15% | 2.83% | -1.58% | -2.41% | 1.57% | 3.38% | -1.79%
